Assay results: PubChem BioAssay AID1347156 (National Center for Advancing Translational Sciences (NCATS), 2019)
Inconclusive results are not listed. A number with no mark means an inactive call. The source made the active and inactive calls. Calls follow the shape of the dose curve; as a rule, active = well fitted cell-killing curve with a large enough effect; inconclusive = small, poorly fitted or top-dose-only effect; inactive = flat fitted curve, though single readings scatter.

Experiment: DAPI mCherry counterscreen qHTS for Zika virus inhibitors; also: nearly all actives have a fitted effect of over 55% in size
Details: Vero cells, DAPI nuclear count cytotoxicity, imaging 48-72 h; series mostly up to 32.6 µM; activity change, negative = cell loss: at the top concentration
From the text: Assay Submitters (PI): Avindra Nath, Ph.D., National Institute of Neurological Disorders and Stroke (NINDS), Bethesda, MD Radhakrishnan Padmanabhan, Ph.D., Georgetown University (GU), Washington D.C. Zika Virus causes congenital defects, including microcephaly and is associated with Guillain-Barre syndrome, eningoencephalitis and myelitis in infected adult. […] Using a target-based approach, we hope to establish a screening paradigm to uncover novel, cell-active NS2B-NS3 protease (Zika Virus) specific inhibitors from NCATS' collection of small molecules using qHTS. […] Four assay panel was created to identify potential Zika Virus inhibitors. Namely, (1) GU unlinked NS2B-NS3 AMC tagged protease qHTS, (2) GU unlinked NS2B-NS3 Rhodamine tagged protease qHTS, (3) NINDS linked NS2B-NS3 AMC tagged protease qHTS, (4) NINDS linked NS2B-NS3 Rhodamine tagged protease qHTS. Active compounds were re-acquired and re-screened to confirm inhibition. Inhibitors were further screened against various confirmatory and counterscreens in dose response format. […] A DAPI (mCherry counterscreen) which determine Vero cell cytotoxicity was used to exclude false positive compounds. […] Early Translation Branch (ETB) National Center for Advancing Translational Sciences (NCATS), Rockville, MD National Institute of Health (NIH), Bethesda, Maryland
384 well ZIKV-mCherry & mCherry DAPI counterscreen: We have developed a new orthogonal imaging assay in 384-well plate format, which uses recombinant virus ZIKV-mCherry in Vero cells. Briefly, 30 microL of Vero cells derived from a green monkey cell line, were dispensed by Multidrop Dispenser into a clear solid bottom black 384 well plate (ultracarrier, Perkin Elmer LifeSciences) at a concentration of 5,000 cells per well. The plate was incubated overnight in a CO2 incubator at 37 degrees C. Compounds were delivered as a 126 nL DMSO solution by Kalypsys pintool transfer. Following compound transfer, 10 microL of ZIKV-mCherry was added at an MOI of 1 and incubated in a CO2 incubator for 48-72 hrs at 37 degrees C. After sufficient incubation of infected cells in test plates, 8 microL of 32% PFA was dispensed into assay plates to fix cells and incubated for 20 min at room temperature. Plates were washed 3 times with PBS using BioTek EL406 microplate washer/dispenser. After washing, 30 microL of PBS with 0.01% TX-100 containing Hoechst dye was dispensed into the each well of the plates for nuclear staining. 384-well plates were imaged on an automated, widefield high content imager (INCell 2200, GE Healthcare) using a 10x/0.45 NA lens and standard DAPI (nuclear stain) and mCherry (cy5) excitation and emission filters. The TIFFs were quantitated using the canned Multi Target Analysis protocol (GE Investigator Workstation software v3.7.2). Briefly, nuclei from the DAPI channel were identified using top hat segmentation and a sensitivity setting of 96 and minimum size area of 35 microm2. A recombinant Zika viral infection was monitored in the Cy5 channel (cells) using a 2 microm collar dilation from the nuclear bitmap. mCherry objects with an average nuclear RFU intensity above 450 (3 stdev above mean negative control wells) were considered "mcherry positive" and data was analyzed by percent infection rate.
% is scaled to controls: 0 for no effect and ±100 for the full control effect; potency is read from the fitted curve at half-maximal effect.

Q: For `CN(C)[C@@H]1C(=O)C(C(N)=O)=C(O)[C@@]2(O)C(=O)C3=C(O)c4c(O)cccc4[C@@](C)(O)[C@H]3[C@H](O)[C@@H]12`, which “activity change, negative = cell loss” value is on record?
A: Its value is -7.31%.

Q: For `CC(C)=CCCC1(C)C=Cc2c(O)c3c(c(CC=C(C)C)c2O1)OC12C(=CC4CC1C(C)(C)OC2(C/C=C(/C)C(=O)O)C4O)C3=O` (stereo not drawn), which Potency is on record?
A: The Potency was 3.16 µM (active).

Q: For `CC1=C(O)C(=O)C=C2C1=CC=C1[C@@]2(C)CC[C@@]2(C)[C@@H]3C[C@](C)(C(=O)O)CC[C@]3(C)CC[C@]12C`, which Potency is on record?
A: Its Potency is 1.12 µM (active).

Q: For `O=c1oc2ccccc2c(O)c1C(CC(O)c1ccc(-c2ccc(Br)cc2)cc1)c1ccccc1` (stereo not drawn), which Potency is on record?
A: Its Potency is 15.8 µM (active).

Q: Which Potency does the source give for `O=C1C(I)=CC(=C(c2cc(I)c(O)c(I)c2)c2ccccc2C(=O)O)C=C1I` here?
A: The Potency was 25.1 µM (active).

Q: Which “activity change, negative = cell loss” value does the source give for `O=C(O)c1cc(Oc2ccc(C(F)(F)F)cc2Cl)ccc1[N+](=O)[O-]` here?
A: The value was -7.31% [at 32.6 µM, infected with Zika reporter virus, MOI 1].

Q: For `Cc1cc(SCc2sc(-c3ccc(C(F)(F)F)c(F)c3)nc2C)ccc1OCC(=O)O`, which Potency is on record?
A: Its Potency is 14.1 µM (active).

Q: Which Potency does the source give for `CC(C)=CCC[C@]1(C)C=Cc2c(O)c3c(c(CC=C(C)C)c2O1)O[C@]12C(=C[C@@H]4CC1C(C)(C)O[C@@]2(C/C=C(/C)C(=O)O)C4=O)C3=O` here?
A: Its Potency is 1.12 µM [infected with Zika reporter virus, MOI 1] (active).

Q: Which “activity change, negative = cell loss” value does the source give for `N[C@@H](Cc1ccc(Oc2cc(I)c(O)c(I)c2)c(I)c1)C(=O)O` here?
A: The value was -9.54%.

Q: Which “activity change, negative = cell loss” value does the source give for `O=c1c(O)c(-c2ccc(O)c(O)c2)oc2c(O)c(O)cc(O)c12` here?
A: Its value is -7.13% [at 32.6 µM, infected with Zika reporter virus, MOI 1].

Q: Which “activity change, negative = cell loss” value does the source give for `O=C1OC(c2ccc(O)c(S(=O)(=O)O)c2)(c2ccc(O)c(S(=O)(=O)O)c2)c2c(Br)c(Br)c(Br)c(Br)c21` here?
A: Its value is -3.73%.

Q: Which Potency does the source give for `O=C(O)C(=O)c1cn(Cc2ccccc2)c2ccc(-c3ccc(OC(F)(F)F)cc3)cc12` here?
A: The Potency was 28.2 µM (active).

Q: Which Potency does the source give for `C[C@H]1[C@H]2Cc3ccc(O)cc3[C@]1(C)CCN2CCc1ccccc1` here?
A: The Potency was 22.4 µM (active).

Q: For `CNc1ccc2oc(C[C@@H]3OC4(CC[C@@H]3C)O[C@H]([C@@H](C)C(=O)c3ccc[nH]3)[C@H](C)C[C@H]4C)nc2c1C(=O)O` (stereo partly drawn), which Potency is on record?
A: Its Potency is 1 µM (active).

Q: Which Potency does the source give for `O=C(Nc1ccc(Br)cc1)c1cc(Br)cc(Br)c1O` here?
A: The Potency was 8.91 µM (active).

Q: Which Potency does the source give for `CC(=O)c1c(O)c(C)c(O)c(Cc2c(O)c3c(c(C(=O)/C=C/c4ccccc4)c2O)OC(C)(C)C=C3)c1O` here?
A: Its Potency is 14.1 µM (active).

Q: With `CCCCCOc1cc2c(cc1-c1cc(/C=C/C(=O)O)ccc1O)C(C)(C)CCC2(C)C` as the molecule, how does the Potency read?
A: Its Potency is 15.8 µM (active).

Q: Which Potency does the source give for `O=c1c(C2CC(c3ccc(-c4ccc(Br)cc4)cc3)Cc3ccccc32)c(O)sc2ccccc12` (stereo not drawn) here?
A: The Potency was 8.91 µM (active).
